According to the supplement of paper PMC4166925:
± gives the standard deviation of the averaged measurements. The full ranking holds about 33,000 sequences; the median of “E-score (dimensionless, -0.5 to 0.5)” is about -0.049, and the highest 2% start at about 0.37. For the sample, the highest values were picked, then their nearest neighbours and some sequences at random.

Test system: T1, PmTbr T-box DNA-binding domain (GST fusion)
T1 sequence: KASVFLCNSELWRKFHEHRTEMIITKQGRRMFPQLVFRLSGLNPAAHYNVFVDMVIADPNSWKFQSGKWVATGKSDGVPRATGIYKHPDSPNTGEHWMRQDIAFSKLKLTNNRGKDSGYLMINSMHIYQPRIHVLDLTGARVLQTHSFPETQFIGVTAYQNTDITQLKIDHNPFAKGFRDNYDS
Assay: PBM E-score of 8-mer (E-score (dimensionless, -0.5 to 0.5)); Tbr is Tbrain of the sea star Patiria miniata (Pm) or the sea urchin Strongylocentrotus purpuratus (Sp); higher = stronger binding preference
Settings: the construct has about 5 more residues each side
Description: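 Universal protein-binding microarray (Agilent AMADID 016060, 60-bp probes with a 35-bp variable region) incubated with 200 nM GST-fused Patiria miniata Tbr T-box DNA-binding domain (residues 272-466) in PBS pH 7.5. Scored for every ungapped 8-mer (given with its reverse complement) by the Universal PBM Analysis Suite as E-score (modified Wilcoxon-Mann-Whitney enrichment, range -0.5 to 0.5; >0.45 counts as bound) and Z-score of median probe intensity. Two replicate arrays (datasets 1 and 2).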
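Note: 200 nM protein in PBS on universal arrays averaged over duplicate arrays.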

| Sequence | PBM E-score of 8-mer |
| --- | --- |
| CTGTGTGC | -0.0563 ± 0.038 |
| AACACATT | 0.389 ± 0.028 |
| TCGAAGCA | -0.141 ± 0.0046 |
| ATAGCCAA | -0.2 ± 0.05 |
| GGCGAGCA | -0.102 ± 0.048 |
| CCTAACAG | 0.128 ± 0.033 |
| ACAACAAT | 0.109 ± 0.024 |
| AGTGTCAA | 0.447 ± 0.0063 |
| GGTAAACC | 0.131 ± 0.039 |
| CGTGTTAG | 0.354 ± 0.01 |
| GGTTCGAC | 0.0606 ± 0.091 |
| AATGACAC | 0.355 ± 0.0044 |
| TGACCTAA | -0.228 ± 0.013 |
| CGGGGCAA | -0.147 ± 0.097 |
| GAATGGGA | -0.214 ± 0.011 |
| ACTCACTA | 0.144 ± 0.02 |
| ACTAGCAC | 0.381 ± 0.013 |
| CGAGCAAA | -0.0522 ± 0.042 |
| ATGTGACA | 0.4393 ± 0.0026 |
| ACTGTGAA | 0.378 ± 0.0086 |
| CCCGACCA | -0.0729 ± 0.075 |
| ACACGTTC | 0.337 ± 0.013 |
| ACCATTCG | 0.233 ± 0.04 |
| GCACCTAC | 0.382 ± 0.0042 |
| ATTGTCGA | 0.0764 ± 0.052 |
| CGCGTTGC | 0.211 ± 0.017 |

| Sequence | PBM E-score of 8-mer |
| --- | --- |
| ACACCTGC | 0.461 ± 0.017 |
| ACACATTG | 0.39 ± 0.017 |
| GCGTGAAC | 0.405 ± 0.021 |
| ACCCCCTG | 0.0477 ± 0.028 |
| GTGTTGAA | 0.4 ± 0.013 |
| GCTGTTCA | 0.0254 ± 0.024 |
| AAGCGCCG | -0.0564 ± 0.022 |
| CACACATC | 0.381 ± 0.035 |
| TCACAACA | 0.384 ± 0.00069 |
| AACAACAC | 0.363 ± 0.01 |
| ATCGTCAC | 0.403 ± 0.0068 |
| AGAGTTGC | 0.0099 ± 0.0045 |
| GCGGGTTA | 0.0385 ± 0.009 |
| ACTTAAGA | -0.0828 ± 0.02 |
| ATGTCAAG | -0.0802 ± 0.059 |
| GAAGTCTC | 0.102 ± 0.062 |
| AGTGCCAC | 0.287 ± 0.014 |
| CACATTTC | 0.3486 ± 0.0015 |
| AGCAAACA | 0.0237 ± 0.023 |
| TCGACACA | 0.319 ± 0.016 |
| GGCGTTAA | 0.377 ± 0.024 |
| TCTTCACA | 0.377 ± 0.015 |
| GCCATAGA | -0.0661 ± 0.067 |
| ACACTTGA | 0.369 ± 0.029 |
| GGCTCGCA | 0.136 ± 0.053 |
| CCTTCACG | 0.213 ± 0.0063 |

| Sequence | PBM E-score of 8-mer |
| --- | --- |
| AGTTCTTG | -0.0105 ± 0.0029 |
| CATTCTTA | -0.235 ± 0.007 |
| ACCACCAA | 0.0394 ± 0.048 |
| ATTCTCAG | 0.0465 ± 0.077 |
| CTAACATC | -0.1377 ± 0.00032 |
| AATCTAAA | -0.0399 ± 0.05 |
| CGTGCCAA | 0.324 ± 0.0048 |
| CAGTACCA | -0.0345 ± 0.056 |
| CGTGCAGC | 0.0118 ± 0.029 |
| ACACCCTG | 0.426 ± 0.026 |
| ACCTGCGT | 0.112 ± 0.063 |
| ACTCACCG | -0.0077 ± 0.1 |
| AACCTCAG | -0.26 ± 0.042 |
| AACTTGCG | 0.137 ± 0.02 |
| AGGTCTGG | 0.0461 ± 0.012 |
| CCAGAGCC | -0.17 ± 0.0096 |
| AGCGCGTG | 0.27 ± 0.025 |
| CCCAAGCC | -0.228 ± 0.037 |
| GCTTTACC | -0.126 ± 0.066 |
| CGGTCAAC | -0.0198 ± 0.048 |
| GCCACCAC | 0.122 ± 0.08 |
| ACACTTCG | 0.427 ± 0.0093 |
| ACGACACG | 0.225 ± 0.062 |
| AAGTGTAT | 0.019 ± 0.037 |
| AGGACACG | -0.0089 ± 0.017 |
| CTGCGAGA | 0.212 ± 0.035 |

| Sequence | PBM E-score of 8-mer |
| --- | --- |
| GCACAGGA | -0.162 ± 0.05 |
| GTTCGAAA | -0.132 ± 0.091 |
| AGTGTTGA | 0.395 ± 0.022 |
| CCTTGTAA | -0.0975 ± 0.037 |
| CTCAGAGA | -0.262 ± 0.012 |
| CGTGCGAC | 0.277 ± 0.018 |
| TATGTGAA | 0.11 ± 0.1 |
| CCACATCC | -0.102 ± 0.032 |
| CGTATTCA | 0.165 ± 0.051 |
| ATTCCTCC | -0.291 ± 0.034 |
| ACACGTTA | 0.3709 ± 0.0015 |
| ACAGTGTG | 0.324 ± 0.025 |
| GTCAAAAA | 0.0926 ± 0.056 |
| TATTCCGA | -0.274 ± 0.013 |
| AACCTGAC | 0.111 ± 0.026 |
| ACACGTCG | 0.391 ± 0.018 |
| AAAGCGTG | 0.2812 ± 0.0023 |
| GCACCTTA | 0.4187 ± 0.0021 |
| CCACCACA | 0.117 ± 0.02 |
| ACACTTGG | 0.395 ± 0.0073 |
| GCTAACCC | 0.00156 ± 0.0032 |
| GGTAAGTA | -0.0321 ± 0.051 |
| CCCATCCG | -0.108 ± 0.058 |
| ATCAGGTA | -0.0936 ± 0.033 |
| AAGATCTC | 0.061 ± 0.054 |
| CATTCACG | 0.229 ± 0.041 |

| Sequence | PBM E-score of 8-mer |
| --- | --- |
| AGTGTTAC | 0.3946 ± 0.0021 |
| GAAATAGA | -0.125 ± 0.036 |
| ACTCAAGT | -0.000135 ± 0.051 |
| ACACATAA | 0.251 ± 0.0089 |
| CTCTCACA | 0.3481 ± 0.0026 |
| AACCTTGC | 0.060455 ± 2.1e-05 |
| TATGATAA | -0.0124 ± 0.036 |
| ACTTGCGG | -0.0023 ± 0.035 |
| AGCCACGC | -0.0441 ± 0.025 |
| ACTCACCA | -0.0425 ± 0.12 |
| CAGTGTGC | 0.0644 ± 0.04 |
| AAACTCTC | -0.00208 ± 0.031 |
| CGTGTAGA | 0.0938 ± 0.0091 |
| ATGTGCTA | 0.396 ± 0.0083 |
| CCATGGCC | -0.263 ± 0.011 |
| ACCGACTC | -0.012 ± 0.041 |
| ATCGCACC | 0.4642 ± 0.0032 |
| CATGACAA | 0.204 ± 0.047 |
| CGGCAATA | -0.0175 ± 0.065 |
| CCGCTAAA | 0.275 ± 0.022 |
| GACGACAC | 0.305 ± 0.034 |
| ACGGGCAA | -0.133 ± 0.057 |
| ATAATGCC | -0.174 ± 0.081 |
| AATCGCGC | 0.311 ± 0.024 |
| GCTAACTA | 0.212 ± 0.07 |
| GTCTCACA | 0.392 ± 0.019 |

| Sequence | PBM E-score of 8-mer |
| --- | --- |
| GACACGGC | 0.187 ± 0.038 |
| GATGACAC | 0.36 ± 0.02 |
| ATTTCCCG | -0.133 ± 0.0071 |
| ACACCACG | 0.3698 ± 0.0022 |
| GACTTCTC | 0.148 ± 0.065 |
| ATGGCAGA | -0.0257 ± 0.063 |
| AGAGCCAC | -0.0799 ± 0.014 |
| AATCGCGA | 0.3771 ± 0.0028 |
| CATTCAGG | 0.0358 ± 0.077 |
| CCACCTGC | 0.299 ± 0.02 |
| GAGTGTTA | 0.385 ± 0.012 |
| ACTCGCAT | -0.0149 ± 0.006 |
| GGATTAAC | 0.0329 ± 0.085 |
| ATGTGTTA | 0.446 ± 0.0057 |
| CCGCCCGA | 0.0216 ± 0.052 |
| AGGTGTCC | 0.45 ± 0.0092 |
| GCACCACA | 0.133 ± 0.047 |
| CTGTGACA | 0.3356 ± 0.0016 |
| GTGCTAGA | 0.382 ± 0.0098 |
| AATGTTAA | -0.0297 ± 0.11 |
| ATGTTGAA | -0.107 ± 0.017 |
| AGTCGCAC | 0.395 ± 0.026 |
| GACACGTC | 0.373 ± 0.021 |
| AGCGTCAA | 0.258 ± 0.0039 |
| ACGCGCGA | 0.3693 ± 0.0027 |
| GGTAACAA | 0.198 ± 0.056 |

| Sequence | PBM E-score of 8-mer |
| --- | --- |
| GACACCAC | 0.393 ± 0.016 |
| ACGCTAAC | 0.257 ± 0.056 |
| ATATCACC | 0.364 ± 0.013 |
| CGTAGGCC | -0.213 ± 0.033 |
| CTTTTAGC | 0.22 ± 0.074 |
| ACTTCACG | 0.262 ± 0.038 |
| GACCTTTA | -0.207 ± 0.088 |
| GACACGTA | 0.317 ± 0.029 |
| ATCACACC | 0.4877 ± 0.0026 |
| CCTGACAA | 0.207 ± 0.027 |
| ACGGGCGC | 0.0455 ± 0.05 |
| AATGTCGA | 0.0192 ± 0.036 |
| AAACTTGC | 0.122 ± 0.029 |
| ACTGATCG | -0.0574 ± 0.0033 |
| AAACCTGA | 0.0859 ± 0.12 |
| CGACCTCG | 0.14 ± 0.074 |
| TTGCCAAA | 0.11 ± 0.066 |
| GAGTGTAA | 0.169 ± 0.061 |
| AGAGGGTA | -0.108 ± 0.023 |
| CCGTCACC | 0.356 ± 0.03 |
| AAGTTGGA | -0.0116 ± 0.045 |
